Ecoli rRNA inh = reduced GFP signal of wild-type E. coli, primary screen, bacterial rRNA inhibitor project, GFP/RFP fluorescence, OD600, single point; E. coli WT GFP vs humanized-ribosome RFP mutants, 24 h; active compounds read low; DMSO median 0, no signal -100; GFP signal change (wild-type ribosome), % (test concentration not listed); actives 1.6% (n = 350,000); AID 720706, 2013;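 active means significant combined selectivity score with lowered wild-type GFP, culture density cut under 30%, mutant RFP and density less affected; inactive means any of these conditions unmet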
NSD2 inh = NSD2 histone methyltransferase inhibitors, primary screen, biochemical, AlphaScreen, single concentration, set 2 | Histone-lysine N-methyltransferase NSD2 (Homo sapiens), O96028 | NSD2 peptide methylation, 120 min | inhibition, % at 12.5 µM | actives 0.54% (n = 310,000) | AID 743445, 2014; in the data active means inhibition above about 50%
CASP6 VEID inh = human caspase-6 inhibitors, primary screen, biochemical, VEID-R110 fluorescence, single point, set 2; P55212; inhibition, % at 12.5 µM; actives 0.53% (n = 350,000); purified caspase-6, Z-VEID-R110 cleavage fluorescence;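 active means mean inhibition across replicates at least about 35%, with every replicate also reaching that limit, limit read from the data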
Target sequence (P55212 24-179 limits assumed): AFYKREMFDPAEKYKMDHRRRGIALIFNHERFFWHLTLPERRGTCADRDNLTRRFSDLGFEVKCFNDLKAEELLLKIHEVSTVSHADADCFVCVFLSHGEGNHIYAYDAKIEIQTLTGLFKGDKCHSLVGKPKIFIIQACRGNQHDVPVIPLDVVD
Target sequence (P55212 194-293 limits assumed): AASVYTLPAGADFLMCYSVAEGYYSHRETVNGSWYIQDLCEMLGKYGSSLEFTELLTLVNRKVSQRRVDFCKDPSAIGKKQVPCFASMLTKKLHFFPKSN
AF4-AF9 inh = inhibitors of AF4 peptide binding to AF9, primary screen, biochemical, AlphaScreen, biotin-AF4 peptide, FLAG-AF9, single point | actives 0.47% (n = 350,000) | inhibition, % at 10 µM | Protein AF-9 (Homo sapiens), P42568;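 active means every replicate reaching a set inhibition limit, whatever the replicate mean, cut at about 25% in these data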
RAD52 inh = RAD52 DNA annealing inhibitors, primary screen, biochemical, FRET, single point, set 2. DNA repair protein RAD52 homolog (Homo sapiens), P43351. recombinant RAD52 DNA annealing, FRET fluorescence. inhibition, % at 18.7 µM. actives 0.46% (n = 360,000);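 active means every replicate showing at least 50% inhibition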
Target sequence (P43351 whole entry, looked up): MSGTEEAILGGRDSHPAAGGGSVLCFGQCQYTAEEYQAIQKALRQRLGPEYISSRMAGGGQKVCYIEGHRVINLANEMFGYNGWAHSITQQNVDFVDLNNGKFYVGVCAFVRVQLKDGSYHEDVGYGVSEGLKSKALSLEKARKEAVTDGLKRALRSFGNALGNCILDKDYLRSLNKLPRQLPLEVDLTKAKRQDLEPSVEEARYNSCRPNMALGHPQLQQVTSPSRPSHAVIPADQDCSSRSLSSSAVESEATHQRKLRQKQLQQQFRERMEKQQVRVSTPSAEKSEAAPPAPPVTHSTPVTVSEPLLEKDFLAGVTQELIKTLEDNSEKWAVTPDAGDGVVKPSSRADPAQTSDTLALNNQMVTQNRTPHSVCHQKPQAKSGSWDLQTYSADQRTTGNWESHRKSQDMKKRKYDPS
Alpha artifact = AlphaScreen signal interference with preloaded methylated product, dose response, artefact control for NSD2 inhibitor project, biochemical, cherry-picked samples | shares compounds with NSD2 inh | AlphaScreen artifact counterscreen, preloaded methylated H4 peptide | AC35, µM (top dose mostly 10 µM) | actives 9.4% (n = 1,500); call rule not given here
Of the large screens only hits and unclear results are named; the others gave an inactive call (follow-up assays come after a bar, where shown). In the library only some 2.5% were active in any assay of this set; here they are far more common.

C[C@H]1CN([C@@H](C)CO)C(=O)c2cccc(NC(=O)C3CC3)c2O[C@@H]1CN(C)Cc1ccncc1	none (no result: NSD2 inh)
COc1ccccc1-c1cn(CC[C@@H]2CC[C@@H](NC(=O)C3CC3)[C@@H](CO)O2)nn1	none (no result: NSD2 inh)
O=C(C[C@@H]1CC[C@H]2[C@@H](COC[C@H](O)CN2Cc2nccs2)O1)NCc1ccc(Cl)cc1	none (no result: NSD2 inh)
O=c1cc(C=NNc2ccccc2)[nH]c(=O)[nH]1	NSD2 inh 52 | Alpha artifact inactive
O=[N+]([O-])c1ccc(N/N=C/c2cccs2)nc1	NSD2 inh 52 | Alpha artifact inactive
CC1(C)NC(=O)N(CCCOc2ccccc2Br)C1=O	NSD2 inh 70 (no result: Ecoli rRNA inh, CASP6 VEID inh, AF4-AF9 inh, RAD52 inh) | Alpha artifact inactive
COc1cc(O)c2c(c1)OC(c1ccc(O)cc1)CC2=O (centres undefined)	none (no result: Ecoli rRNA inh, NSD2 inh)
COC1=C(Br)C(=O)c2nc(C)ccc2C1=O	NSD2 inh 185.6, CASP6 VEID inh 94.7 | Alpha artifact inactive
NC(=O)c1ccc(-n2nnnc2SCC(=O)c2ccc(O)c(O)c2)cc1	NSD2 inh 89 | Alpha artifact inactive
Nc1c(/C=C2/C=CC(=O)C(O)=C2)c(=O)nc2sc(CC(=O)N3CCOCC3)nn12	NSD2 inh 114 | Alpha artifact 3.6µM
C=CCC1CCCCC1=C(C#N)c1ccccc1 (centres undefined)	NSD2 inh 53 | Alpha artifact inactive
CNc1nc(Oc2cccc(F)c2)c2sccc2n1	none
Cc1noc(C)c1NC(=O)N(C)C[C@H]1OCCCC[C@@H](C)Oc2ccc(NC(=O)CCC(F)(F)F)cc2C(=O)N([C@H](C)CO)C[C@@H]1C	none (no result: NSD2 inh)
FC(F)(F)CN1CC2C(c3ccc(Br)cc3)C(C1)N2CC(F)(F)F (centres undefined)	none (no result: NSD2 inh, CASP6 VEID inh, AF4-AF9 inh, RAD52 inh)
C[C@H]1CN([C@@H](C)CO)S(=O)(=O)c2ccc(-c3cccc(C#N)c3)cc2O[C@H]1CN(C)C(=O)C1CC1	none (no result: NSD2 inh)
CSc1ncccc1C(=O)Nc1nc2c(C)cccc2s1	NSD2 inh 104 | Alpha artifact inactive
CC(C)NC(=O)N(C)C[C@@H]1OCCCC[C@H](C)Oc2ccc(NC(=O)Nc3cccc4ccccc34)cc2C(=O)N([C@H](C)CO)C[C@@H]1C	none (no result: NSD2 inh)
O=C(O)CCCN1C(=O)/C(=C/C=C/c2ccco2)SC1=S	NSD2 inh 110.0, CASP6 VEID inh 81.5 | Alpha artifact inactive
O=C(CCN1CCCCC1)N[C@H]1CC[C@@H](CCNS(=O)(=O)c2ccc(Cl)cc2)O[C@H]1CO	none (no result: NSD2 inh)
O=C(OC(C(=O)NC1CCCCC1)c1ccccn1)c1cccs1 (centres undefined)	NSD2 inh 114 (no result: Ecoli rRNA inh, CASP6 VEID inh, AF4-AF9 inh, RAD52 inh) | Alpha artifact inactive
Cc1cc2ccccn2c1C(=O)c1ccc([N+](=O)[O-])o1	NSD2 inh 61 | Alpha artifact inactive
O=C(N[C@@H](Cc1ccccc1)C(=O)O)c1ccc(C(F)(F)F)cc1	none (no result: NSD2 inh)
COc1ccc(S(=O)(=O)Nc2ccc3c(c2)CC(=O)N([C@H](C)CO)C[C@H](C)[C@H](CN(C)S(=O)(=O)c2ccccc2)O3)cc1	none (no result: NSD2 inh, CASP6 VEID inh, AF4-AF9 inh, RAD52 inh)
Oc1ccc(CN2CCCCC2)c2cccnc12	AF4-AF9 inh inconclusive
CC(C)[C@H]1COCn2nncc2CC[C@H](Cc2ccc(Cl)cc2)C(=O)N1	none (no result: NSD2 inh, CASP6 VEID inh, AF4-AF9 inh, RAD52 inh)
O=C(O)/C(=C\c1ccc(C(F)(F)F)cc1)c1ccc(S(=O)(=O)N2CCCC2)s1	none
O=S(=O)(c1ccc2c(c1)nc1n2CCC1)N1CCOCC1	NSD2 inh 92 (no result: Ecoli rRNA inh, CASP6 VEID inh, AF4-AF9 inh, RAD52 inh) | Alpha artifact inactive
NS(=O)(=O)c1ccc(N/N=C/c2ccncc2)cc1	NSD2 inh 127.9 | Alpha artifact inactive
O=C(CN1CCOCC1)Nc1ccc(Oc2ccccc2)cc1	NSD2 inh 53 (no result: Ecoli rRNA inh, CASP6 VEID inh, AF4-AF9 inh, RAD52 inh) | Alpha artifact inactive
CSc1c(-c2ccccn2)c(N)nn1C(=O)C1CCC1	none (no result: Ecoli rRNA inh)
O=C(C1CCCC1)N1CC2(C1)[C@@H](c1ccccc1)[C@@H](CO)N2C(=O)c1cccnc1	none (no result: NSD2 inh)
N#CC1C(=O)Nc2cccnc21 (centres undefined)	NSD2 inh 121.0, CASP6 VEID inh 58.7 | Alpha artifact inactive
COc1cc(-c2nnn(Cc3ccccc3C)n2)cc(OC)c1OC	NSD2 inh 54 | Alpha artifact inactive
CN(C)S(=O)(=O)c1ccc(Cl)c(C(=O)OCC(=O)c2ccco2)c1	NSD2 inh 55.4 | Alpha artifact inactive
CC(C)[C@@H]1C(=O)N[C@@H](c2ccccc2)CC=CC[C@H](C)Oc2ccccc2C(=O)N1C (mixture of isomers)	none (no result: NSD2 inh, CASP6 VEID inh, AF4-AF9 inh, RAD52 inh)
CCOc1ccc(S(=O)(=O)N2CCCC(C(=O)NCCN3CCOCC3)C2)cc1Cl (centres undefined)	NSD2 inh 83 | Alpha artifact inactive
O=C(CNC(=O)c1ccco1)NCC(=O)OCc1ccccc1Cl	NSD2 inh 55.6 | Alpha artifact inactive
C[C@H](CO)N1C[C@H](C)[C@H](CN(C)Cc2ccc(Cl)c(Cl)c2)OCCCC[C@H](C)Oc2ccc(NC(=O)Nc3ccc(C(F)(F)F)cc3)cc2C1=O	none (no result: NSD2 inh)
C[C@H](CO)N1C[C@H](C)[C@H](CN(C)Cc2ccc(C(=O)O)cc2)Oc2c(NS(C)(=O)=O)cccc2C1=O	none (no result: NSD2 inh)
CCCNC(=O)[C@@H]1[C@@H](CO)[C@@H]2Cn3c(ccc(C4=CCCC4)c3=O)[C@@H]2N1Cc1ccccc1	none (no result: NSD2 inh)
CCN(CC)CCCN(Cc1cc2cc3c(cc2[nH]c1=O)OCO3)C(=S)NCCCOC	NSD2 inh 75 | Alpha artifact inactive
COc1ccc(Nc2oc(COc3ccccc3OC)nc2C#N)cc1	NSD2 inh 51 | Alpha artifact inactive
CCCNC(=O)N1CC2(CCN(CC3CCCC3)CC2)c2c(n(C)c3cc(OC)ccc23)[C@H]1CO	none (no result: NSD2 inh)
Cc1ccccc1N=C1NC(=O)/C(=C/c2cccn2-c2cccc(C(=O)O)c2)S1	NSD2 inh 80 (no result: CASP6 VEID inh) | Alpha artifact inactive
COc1ccc(NC(=O)CN2CCN(S(=O)(=O)N3CCCCCC3)CC2)cc1	NSD2 inh 74 | Alpha artifact inactive
O=C(Cc1ccccc1)NC1(O)C(=O)c2ccccc2C1=O	NSD2 inh 101 | Alpha artifact inactive
C[C@@H]1CN([C@H](C)CO)C(=O)c2cc(NS(=O)(=O)c3cn(C)cn3)ccc2O[C@@H](C)CCCCO[C@@H]1CN(C)S(=O)(=O)c1cccs1	none (no result: NSD2 inh)
O=C(c1cnccn1)N1CC2(C1)[C@@H](c1ccccc1)[C@@H](CO)N2C(=O)c1ccccc1	none (no result: NSD2 inh)
Cn1c(=O)c2c(nc(CN3CCC(C(N)=O)CC3)n2Cc2ccccc2Cl)n(C)c1=O	NSD2 inh 65 (no result: Ecoli rRNA inh, CASP6 VEID inh, AF4-AF9 inh, RAD52 inh) | Alpha artifact inactive
COc1ccc(Cc2ccccc2C(=O)O)cc1	NSD2 inh 50 | Alpha artifact inactive

From PubChem BioAssay
